Assay results published in PubChem BioAssay (NCI).
The panel holds about 83,000 compounds, 20% with a hit somewhere; the sample as a whole holds those more often.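 Negative percent growth values reflect cell death: -40 means 40% of the cells present at the start died, and -100 means all died.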 The source made the active and inactive calls. Rule for the calls: active = growth percent below 10; inactive = the rest.

Tests used:
Test in all cases: NCI-60 one-dose screen, 48 h (100 = growth as untreated, 0 = no growth, -100 = all killed)
Conditions in all cases: 10 µM unless noted
NCI-H23 lung = system: NCI-H23 lung
NCI-H226 lung = system: NCI-H226 lung
NCI-H322M lung = system: NCI-H322M lung
HOP-62 NSCLC = system: HOP-62 NSCLC
NCI-H460 lung = system: NCI-H460 lung
NCI-H522 lung = system: NCI-H522 lung
A549/ATCC NSCLC = system: A549/ATCC NSCLC
786-0 renal = system: 786-0 renal
COLO 205 colon = system: COLO 205 colon
DU-145 prostate = system: DU-145 prostate
K-562 leukemia = system: K-562 leukemia
MALME-3M melanoma = system: MALME-3M melanoma
MDA-MB-231 breast = system: MDA-MB-231 breast
RXF 393 renal = system: RXF 393 renal
SF-268 CNS = system: SF-268 CNS
SF-295 CNS = system: SF-295 CNS
SF-539 CNS = system: SF-539 CNS
UACC-257 melanoma = system: UACC-257 melanoma
M14 melanoma = system: M14 melanoma

Measured: growth

COc1ccc(C(=O)Nc2ncc(Cc3ccccc3Cl)s2)cc1
inactive: NCI-H23 lung 17.9% | NCI-H226 lung 31.7% | NCI-H322M lung 54.3% | HOP-62 NSCLC 39.2% | A549/ATCC NSCLC 24.3% | 786-0 renal 28.9% | DU-145 prostate 18.2% | MALME-3M melanoma 57.1% | MDA-MB-231 breast 24.9% | SF-268 CNS 43.3% | UACC-257 melanoma 67% | M14 melanoma 15.5%
active: NCI-H460 lung 2.79% | NCI-H522 lung -37.3% | COLO 205 colon -48.3% | K-562 leukemia 7.56% | RXF 393 renal -2.13% | SF-295 CNS 7.7% | SF-539 CNS 2.11%

COc1ccc(-n2c(SCc3nnc(NC(=O)c4ccc(Br)cc4)s3)nc3cc(OC)c(OC)cc3c2=O)cc1
inactive: NCI-H23 lung 92.5% | NCI-H226 lung 74% | NCI-H322M lung 85.5% | HOP-62 NSCLC 92.3% | NCI-H460 lung 93.5% | NCI-H522 lung 89.2% | A549/ATCC NSCLC 102% | 786-0 renal 105% | COLO 205 colon 104% | DU-145 prostate 89.4% | K-562 leukemia 100% | MALME-3M melanoma 92.2% | MDA-MB-231 breast 87.9% | RXF 393 renal 104% | SF-268 CNS 86.4% | SF-295 CNS 93.2% | SF-539 CNS 92.9% | UACC-257 melanoma 101% | M14 melanoma 92.5%

O=C1/C(=C/C=C/c2ccco2)SC(=S)N1C1CCCCC1
inactive: NCI-H23 lung 91.3% | NCI-H226 lung 105% | NCI-H322M lung 97.4% | HOP-62 NSCLC 102% | NCI-H460 lung 95.7% | NCI-H522 lung 75.9% | A549/ATCC NSCLC 86.8% | 786-0 renal 106% | COLO 205 colon 72.9% | DU-145 prostate 95% | K-562 leukemia 83.5% | MALME-3M melanoma 83.6% | MDA-MB-231 breast 74% | RXF 393 renal 47.7% | SF-268 CNS 109% | SF-295 CNS 97.6% | SF-539 CNS 94.8% | UACC-257 melanoma 67.7% | M14 melanoma 93.8%

COc1cc(OC)c(S(N)(=O)=O)cc1C(=O)/C=C/c1ccc(C)cc1
inactive: NCI-H322M lung 34.6% | HOP-62 NSCLC 11.9% | NCI-H522 lung 11% | A549/ATCC NSCLC 22.5% | 786-0 renal 19.9% | COLO 205 colon 17% | MALME-3M melanoma 72.9% | MDA-MB-231 breast 14.2% | SF-268 CNS 31.6% | SF-295 CNS 23.6% | UACC-257 melanoma 81% | M14 melanoma 41.5%
active: NCI-H23 lung 8.61% | NCI-H226 lung -2.47% | NCI-H460 lung -3.51% | DU-145 prostate 1.29% | K-562 leukemia 7.24% | RXF 393 renal -28.2% | SF-539 CNS 1.82%

Cc1cccc2c3c(sc12)C(c1ccc(F)cc1)C(C#N)=C(/N=C/c1ccc(Cl)cc1)O3 (stereo not drawn)
inactive: NCI-H23 lung 19.1% | NCI-H226 lung 29.9% | NCI-H322M lung 47.4% | HOP-62 NSCLC 28% | A549/ATCC NSCLC 21.7% | 786-0 renal 25.6% | DU-145 prostate 20.8% | MALME-3M melanoma 63.5% | MDA-MB-231 breast 25.6% | SF-268 CNS 41.5% | UACC-257 melanoma 56.4%
active: NCI-H460 lung 5.27% | NCI-H522 lung -53% | COLO 205 colon -49% | K-562 leukemia 7.18% | RXF 393 renal 2.24% | SF-295 CNS 3.61% | SF-539 CNS -13.1% | M14 melanoma -3.44%

COc1ccc(CCN2C(=O)CSC2=S)cc1
inactive: NCI-H23 lung 103% | NCI-H226 lung 115% | NCI-H322M lung 99.4% | HOP-62 NSCLC 104% | NCI-H460 lung 103% | NCI-H522 lung 69.3% | A549/ATCC NSCLC 102% | 786-0 renal 87.3% | COLO 205 colon 117% | DU-145 prostate 41% | K-562 leukemia 51.4% | MALME-3M melanoma 98% | MDA-MB-231 breast 79.6% | RXF 393 renal 89.7% | SF-268 CNS 100% | SF-295 CNS 97.6% | SF-539 CNS 84.7% | UACC-257 melanoma 98.9% | M14 melanoma 101%

COc1ccc(/C=C/C(=O)c2cc(S(N)(=O)=O)c(OC)cc2OC)cc1
inactive: NCI-H23 lung 74.7% | NCI-H226 lung 100% | NCI-H322M lung 77.2% | HOP-62 NSCLC 83% | NCI-H460 lung 69.8% | NCI-H522 lung 78% | A549/ATCC NSCLC 84.3% | 786-0 renal 88.1% | COLO 205 colon 92.6% | DU-145 prostate 17.3% | K-562 leukemia 26.1% | MALME-3M melanoma 98% | MDA-MB-231 breast 64.6% | RXF 393 renal 40.1% | SF-268 CNS 80.7% | SF-295 CNS 93.2% | SF-539 CNS 76.4% | UACC-257 melanoma 87.9% | M14 melanoma 84.3%

Cc1cccc2c3c(sc12)C(c1ccc(Cl)cc1)c1c(nc(CC(=O)Nc2ccccc2)[nH]c1=O)O3 (stereo not drawn)
inactive: NCI-H23 lung 55.1% | NCI-H226 lung 65.4% | NCI-H322M lung 76.5% | HOP-62 NSCLC 59.8% | NCI-H460 lung 42.1% | NCI-H522 lung 26.9% | A549/ATCC NSCLC 62.6% | 786-0 renal 75.9% | COLO 205 colon 101% | DU-145 prostate 93% | K-562 leukemia 20.9% | MALME-3M melanoma 51.3% | MDA-MB-231 breast 77% | RXF 393 renal 39.9% | SF-268 CNS 66.7% | SF-295 CNS 29.1% | SF-539 CNS 40% | UACC-257 melanoma 79.8% | M14 melanoma 61.7%

N#Cc1cccc(/C(N)=N/C(N)=N/c2nc3ccccc3s2)c1
inactive: NCI-H23 lung 27.7% | NCI-H226 lung 72% | NCI-H322M lung 48.5% | HOP-62 NSCLC 45% | NCI-H460 lung 22% | A549/ATCC NSCLC 60.8% | 786-0 renal 46% | COLO 205 colon 17.4% | DU-145 prostate 17.5% | K-562 leukemia 12.7% | MALME-3M melanoma 59.3% | MDA-MB-231 breast 37.3% | RXF 393 renal 13% | SF-268 CNS 56.5% | UACC-257 melanoma 90.6% | M14 melanoma 20.8%
active: NCI-H522 lung 3.75% | SF-295 CNS 1.87% | SF-539 CNS 4.08%

O=C(Nc1nc2ccc([N+](=O)[O-])cc2s1)Nc1ccccc1Br
inactive: NCI-H226 lung 38.4% | NCI-H322M lung 27.6% | HOP-62 NSCLC 91.2% | NCI-H460 lung 27.4% | NCI-H522 lung 26.5% | A549/ATCC NSCLC 49.4% | 786-0 renal 70% | COLO 205 colon 55.3% | DU-145 prostate 46.5% | K-562 leukemia 20.7% | MALME-3M melanoma 14.6% | MDA-MB-231 breast 72.7% | RXF 393 renal 62.2% | SF-268 CNS 38.3% | SF-295 CNS 38.1% | SF-539 CNS 39.9% | UACC-257 melanoma 30.4% | M14 melanoma 54.5%
active: NCI-H23 lung 9.86%

COc1ccc(NCc2cn(-c3ccc(C(=O)O)cc3)nc2-c2cc(C(F)(F)F)cc(C(F)(F)F)c2)cc1
inactive: NCI-H23 lung 104% | NCI-H226 lung 107% | NCI-H322M lung 94% | HOP-62 NSCLC 104% | NCI-H460 lung 93.6% | NCI-H522 lung 94.4% | A549/ATCC NSCLC 87.7% | 786-0 renal 102% | COLO 205 colon 110% | DU-145 prostate 103% | K-562 leukemia 90.5% | MALME-3M melanoma 86.8% | MDA-MB-231 breast 101% | RXF 393 renal 111% | SF-268 CNS 99.2% | SF-295 CNS 102% | SF-539 CNS 86.5% | UACC-257 melanoma 105% | M14 melanoma 96.4%

Cc1ccc2c(c1)C(=O)/C(=C/c1cccc(F)c1)S2
inactive: NCI-H23 lung 101% | NCI-H226 lung 88.5% | NCI-H322M lung 98.2% | HOP-62 NSCLC 109% | NCI-H460 lung 105% | NCI-H522 lung 93.2% | A549/ATCC NSCLC 107% | 786-0 renal 103% | COLO 205 colon 112% | DU-145 prostate 111% | K-562 leukemia 90.7% | MALME-3M melanoma 97.9% | MDA-MB-231 breast 99.8% | RXF 393 renal 96.6% | SF-268 CNS 101% | SF-295 CNS 105% | SF-539 CNS 100% | UACC-257 melanoma 103% | M14 melanoma 109%

Cc1cc(-c2ccc(Cl)cc2)n(Cc2nnc(SCC(=O)Nc3ccc(S(N)(=O)=O)cc3)n2-c2ccc([N+](=O)[O-])cc2)n1
inactive: NCI-H23 lung 90.2% | NCI-H226 lung 85.1% | NCI-H322M lung 96% | HOP-62 NSCLC 104% | NCI-H460 lung 67.1% | NCI-H522 lung 90% | A549/ATCC NSCLC 84.3% | 786-0 renal 109% | COLO 205 colon 97% | DU-145 prostate 101% | K-562 leukemia 64.3% | MALME-3M melanoma 92.9% | MDA-MB-231 breast 93.3% | RXF 393 renal 75.9% | SF-268 CNS 95.6% | SF-295 CNS 73.4% | SF-539 CNS 97% | UACC-257 melanoma 98.5% | M14 melanoma 85.5%

Cc1ccc(CSc2nc(-c3ccc(Cl)cc3)c(C#N)c(N3CCOCC3)n2)cc1
inactive: NCI-H23 lung 95% | NCI-H226 lung 94.4% | NCI-H322M lung 103% | HOP-62 NSCLC 110% | NCI-H460 lung 96.2% | NCI-H522 lung 78.4% | A549/ATCC NSCLC 91.8% | 786-0 renal 87.5% | COLO 205 colon 125% | DU-145 prostate 105% | K-562 leukemia 91.5% | MALME-3M melanoma 108% | MDA-MB-231 breast 98.9% | RXF 393 renal 88.3% | SF-268 CNS 95.5% | SF-295 CNS 98.6% | SF-539 CNS 99.1% | UACC-257 melanoma 97.6% | M14 melanoma 98%

COc1cc(-c2nc3sccn3c2-c2ccnc(S(C)(=O)=O)n2)ccc1F
inactive: NCI-H23 lung 92.4% | NCI-H226 lung 94.5% | NCI-H322M lung 89.3% | HOP-62 NSCLC 108% | NCI-H460 lung 100% | NCI-H522 lung 93.4% | A549/ATCC NSCLC 94.2% | 786-0 renal 102% | COLO 205 colon 114% | DU-145 prostate 102% | K-562 leukemia 89.6% | MDA-MB-231 breast 87% | RXF 393 renal 84.5% | SF-268 CNS 100% | SF-295 CNS 98.6% | SF-539 CNS 91.5% | UACC-257 melanoma 96.1% | M14 melanoma 97.9%
active: MALME-3M melanoma 4.8%

C#CCn1cccc1CNc1ccc(OC)cc1
inactive: NCI-H322M lung 47% | UACC-257 melanoma 23.6%
active: NCI-H23 lung -88.9% | NCI-H226 lung -50.1% | HOP-62 NSCLC -45.3% | NCI-H460 lung -50.5% | NCI-H522 lung -57.7% | A549/ATCC NSCLC -47.6% | 786-0 renal -69.6% | COLO 205 colon -60.7% | DU-145 prostate -96.6% | K-562 leukemia -46.9% | MDA-MB-231 breast -53.9% | RXF 393 renal -32.3% | SF-268 CNS -56% | SF-295 CNS -92% | SF-539 CNS -94.4% | M14 melanoma 7.08%
